Here are results for 7 compounds from PubChem BioAssay (NCATS).

Several values for one entry are separate records, joined by “and”; a condition that tells them apart may be missing. Equal values may be shown once. Results filed as inconclusive are left out. Some compounds were tested as several samples or in several runs, with calls that do not always agree. Activity calls are given as the source filed them. Unless noted, calls follow the shape of the dose curve; as a rule, active = well fitted curve in either direction with a large enough effect (not every such curve was filed as active); inconclusive = small, poorly fitted or top-dose-only effect, or another doubt; inactive = flat fitted curve, though single readings scatter.

For assay [1], the target named is Lysosomal acid glucosylceramidase (Homo sapiens) (UniProt P04062). Kind of assay: Glucocerebrosidase-p2 (AID 348; in the data active = potency below about 10 µM; also: potency is read from the fitted curve at half-maximal effect). To be noted: purified GBA, blue fluorogenic substrate, 40 min. The gist of the method:
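Compounds titrated from 0.6 nM upwards against 0.2 nM enzyme in pH 5.9 citric acid/KH2PO4, taurocholate, tween-20; blue fluorogenic substrate 80 uM, 40 min room temperature, stopped and read Ex 365/Em 440 for AC50.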

Assay [2] is described as follows: AP1 Signaling Pathway (AID 357).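 Also: ME-180 reporter cells stimulated with EGF at its EC50 level; % is scaled to controls: 0 for no effect and ±100 for the full control effect.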 To be noted: ME-180 AP-1-bla reporter, EGF-induced, beta-lactamase ratio, 5 h; at 38 µM (top of the series) unless noted. The essentials: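 AP-1-bla ME-180 cells, Opti-MEM + 0.5% dialyzed FBS, plated overnight 37 °C. Cpd titration + EC50 EGF, 5 h 37 °C. CCF4 2.5 h RT; ex 405, em 460/530 ratio → %activity, AC50.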
Assay [3] deals with Cytochrome P450 1A2 (Homo sapiens) (UniProt P05177). Kind of assay: p450-cyp1a2 (AID 410; calls by dose curve; also: potency is read from the fitted curve at half-maximal effect;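 as to activity change, negative = inhibition: -100% = full effect of reference inhibitor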). The gist of the method:
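Human CYP1A2 (20nM) demethylated Luciferin-ME at its Km (100uM) in 100mM KPO4. After 10 min compound preincubation, NADPH regeneration ran the reaction 60 min at room temperature. Luciferin was read by luminescence, normalized to 57 uM furafylline.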

Assay [4] in a line: NFAT Signaling Pathway (AID 444).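 Also: carbachol stimulus at about its EC50 of 1 µM final; % is scaled to controls: 0 for no effect and ±100 for the full control effect.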 To be noted: Jurkat NFAT-bla M1, carbachol, beta-lactamase ratio, 5 h; at 38 µM (top of the series) unless noted. The essentials: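 Jurkat cells with NFAT-driven β-lactamase reporter and co-expressed M1 receptor, stimulated with carbachol (final 1 uM, ~EC50), compound titration, 5 h at 37 °C. CCF4 loaded 1 h at RT; 460/530 nm ratio gave %activity and AC50.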

Assay [5] can be described thus: Stat Signaling Pathway (AID 446).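 Also: ME-180 cervical cancer cells given 40 pM IL-6 alongside compound; SIE-controlled beta-lactamase reporter measured as 460/530 nm FRET emission ratio; % is scaled to controls: 0 for no effect and ±100 for the full control effect.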 To be noted: ME-180 (cervical carcinoma) SIE beta-lactamase reporter, IL-6 stimulated, 5 h; at 38 µM (top of the series) unless noted. The gist of the method:
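ME-180 SIE-bla cells; overnight plating; cpd + IL-6 40 pM, 5 h, 37 C; LiveBLAzer 2.5 h RT; 460/530 nm emission ratio. Normalized to 300 pM IL-6 and 125 nM JAK inhibitor controls.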

Assay [6] addresses Glucocorticoid receptor (Homo sapiens) (UniProt P04150). Put plainly: GR-GFP Redistribution (AID 450;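 active = compounds whose dose series gives a full or clear partial fitted curve of increased nuclear translocation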; also: potency is read from the fitted curve at half-maximal effect). Particulars: U2OS GR-GFP nuclear translocation, laser cytometry, 2 h.
Assay [7] has the same target. Kind of assay: GR-EFC Redistribution (AID 451; calls by dose curve; also: potency is read from the fitted curve at half-maximal effect). Particulars: CHO-K1 GR-EFC translocation, beta-gal luminescence, 2 h. The essentials:
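CHO-K1 cells expressing nuclear EA and GR-ED fragments of b-gal; compounds titrated up to 46 uM final, 2 h at 37 C. GR nuclear translocation read as complemented b-gal luminescence after 1 h RT detection.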

Assay [8] concerns the target Mitogen-activated protein kinase 10 (Mus musculus) (UniProt Q61831). Put plainly: JNK3 AlphaScreen Assay (AID 530).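 Also: kinase came from lysate of stimulated human HepG2 cells; signal reports phosphorylation of biotinylated GST-cJun 1-79 at Ser73 with 10 µM ATP; % is scaled to controls: 0 for no effect and ±100 for the full control effect.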 The gist of the method: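 qHTS format: compounds tested as titrations against IL-1beta/TNF-alpha-activated HepG2 lysate JNK3 with biotin-GST-cJun substrate and 10 uM ATP at room temperature. Loss of anti-phospho-cJun AlphaScreen signal indicates inhibition.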

Assay [9] in a line: Cell Viability - BJ (AID 421; calls by dose curve;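 also: potency is read from the fitted curve at half-maximal effect; cells exposed to compound for 40 hours at 37 °C before readout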). Particulars: BJ fibroblast viability, qHTS. The essentials:
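Luminescent ATP signal (CellTiter-Glo, 20 min at room temperature) served as the read-out of viable BJ cells after 40 hours of compound treatment. Responses were scaled between DMSO and 100 uM tamoxifen, and AC50 values were obtained by Hill modeling.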
(qHTS replaces the single test concentration by a dilution series.)

A short description of assay [10]: Cell Viability - Jurkat (AID 426;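 active = dose-dependent loss of cell ATP signal giving a full or clear fitted curve, ranked by lower potency value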; also: potency is read from the fitted curve at half-maximal effect). To be noted: qHTS. The gist of the method:
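Jurkat (clone E6-1, human T-cell leukemia) cells, 5000/well in complete medium, were exposed to compound for 40 hr at 37 °C. Viability was read as intracellular ATP by CellTiter-Glo luminescence; AC50 came from Hill fits of concentration-response data.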

Assay [11] is described as follows: Cell Viability - Hek293 (AID 427;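 active = compounds whose dose-response curve shows a full or clear partial loss of cell viability, called from curve shape rather than a numeric limit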;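 also: potency is read from the fitted curve at half-maximal effect; cells exposed to compound for 40 hours at 37 °C before reading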). To be noted: qHTS. The gist of the method:
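Luminescent ATP read-out (CellTiter-Glo, 20 min RT) after 40 hr compound exposure at 37 °C in complete medium. Signal normalized to DMSO (basal) and 100 uM tamoxifen (100% inhibition); concentration-response fitted with the standard Hill equation to give AC50.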

Assay [12] can be described thus: Cell Viability - HepG2 (AID 433; calls by dose curve;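 also: potency is read from the fitted curve at half-maximal effect; potency for ATP loss meaning cytotoxicity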). To be noted: qHTS. The essentials:
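In this qHTS format, a 40 h, 37 °C compound incubation of HepG2 cells in complete medium precedes a 20 min CellTiter-Glo step at room temperature. Tamoxifen and doxorubicin serve as positive controls; Hill-equation fits yield AC50.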

The nature of assay [13]: Cell Viability - MRC5 (AID 434; calls by dose curve;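 also: potency is read from the fitted curve at half-maximal effect; potency reflects cytotoxicity seen as loss of intracellular ATP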). To be noted: MRC5 lung fibroblast viability, qHTS. The essentials:
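MRC5 normal human lung fibroblasts, 1500 cells/well, exposed to compound for 40 hr at 37 C. Cellular ATP was read by CellTiter-Glo luminescence; data normalized to DMSO and 100 uM tamoxifen, with AC50 from Hill fits.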

A short description of assay [14]: Cell Viability - SK-N-SH (AID 435; calls by dose curve;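 also: potency is read from the fitted curve at half-maximal effect; compound exposure lasted 40 h at 37 °C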). To be noted: SK-N-SH neuroblastoma cell viability qHTS. The essentials: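 Human neuroblastoma line, 40 h exposure at 37 °C, ATP quantified via luciferase luminescence; DMSO and 100 uM tamoxifen define 0 and 100% inhibition for AC50 fitting.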
The nature of assay [15]: Cell Viability - N2a (AID 540; active = well fitted curve in the direction sought with a large enough effect; an effect the other way counts as inactive or inconclusive;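 also: plate controls were DMSO alone for no effect and tamoxifen control for full effect; nearly all actives have a fitted effect of over 45% in size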). The gist of the method:
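Mouse neuroblastoma N2a cells (1500/well) were preincubated 5 hr at 37 °C, then exposed to compounds for 40 hr at 37 °C in complete medium. Viability was read as intracellular ATP by CellTiter-Glo luminescence; AC50 from Hill fits.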

The nature of assay [16]: Cell Viability - NIH 3T3 (AID 541; active = well fitted curve in the direction sought with a large enough effect; an effect the other way counts as inactive or inconclusive;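 also: plate controls were DMSO alone for no effect and tamoxifen positive control for full effect; nearly all actives have a fitted effect of over 25% in size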). The gist of the method: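 NIH 3T3 mouse embryo fibroblasts (1000 cells/well) were plated in complete medium and treated with compound for 40 hr at 37 °C. Viability was read as intracellular ATP by CellTiter-Glo luminescence; AC50 values came from Hill-equation fits of concentration-response data.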
Assay [17] can be described thus: Cell Viability - HUV-EC-C (AID 542; active = well fitted curve in the direction sought with a large enough effect; an effect the other way counts as inactive or inconclusive; also: % is scaled to controls: 0 for no effect and ±100 for the full control effect; nearly all actives have a fitted effect of over 35% in size). The gist of the method: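 HUV-EC-C normal human vascular endothelial cells, 1000 cells/well, pre-incubated 5 hr at 37 °C, then exposed to compounds for 40 hr at 37 °C in complete medium. Viability measured as intracellular ATP by CellTiter-Glo luminescence; AC50 from Hill fits.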
Assay [18] is described as follows: Cell Viability - H-4-II-E (AID 543; active = well fitted curve in the direction sought with a large enough effect; an effect the other way counts as inactive or inconclusive; also: % is scaled to controls: 0 for no effect and ±100 for the full control effect; nearly all actives have a fitted effect of over 35% in size). The gist of the method: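 Rat hepatoma H-4-II-E cells (1500/well) were plated, incubated 5 hr at 37 °C, then exposed to compounds for 40 hr at 37 °C. Cellular ATP was read by CellTiter-Glo luminescence; AC50 came from Hill-equation fits of concentration-response data.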
Assay [19] is described as follows: Cell Viability - SH-SY5Y (AID 544; active = well fitted curve in the direction sought with a large enough effect; an effect the other way counts as inactive or inconclusive;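 also: 0% = DMSO alone and -100% = 100 µM tamoxifen; nearly all actives have a fitted effect of over 55% in size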). The essentials:
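Human neuroblastoma SH-SY5Y cells (1500/well) in complete medium were exposed to compounds for 40 hr at 37 °C; intracellular ATP was then quantified by CellTiter-Glo luminescence after 20 min at room temperature. AC50 came from Hill-equation concentration-response fits.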

Assay [20] in a line: Cell Viability - Renal Proximal Tubule (AID 545; active = well fitted curve in the direction sought with a large enough effect; an effect the other way counts as inactive or inconclusive;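 also: 0% = DMSO only and -100% = 100 µM tamoxifen; nearly all actives have a fitted effect of over 40% in size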). The gist of the method:
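In this qHTS format, normal rat kidney-derived proximal tubule cells in complete culture medium receive compound titrations, then sit 40 hours at 37 °C before luciferase-based ATP quantitation; potency is reported as AC50 from concentration-response curves.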

Cytochrome P450 1A2 (Homo sapiens), sequence (P05177 whole entry, looked up): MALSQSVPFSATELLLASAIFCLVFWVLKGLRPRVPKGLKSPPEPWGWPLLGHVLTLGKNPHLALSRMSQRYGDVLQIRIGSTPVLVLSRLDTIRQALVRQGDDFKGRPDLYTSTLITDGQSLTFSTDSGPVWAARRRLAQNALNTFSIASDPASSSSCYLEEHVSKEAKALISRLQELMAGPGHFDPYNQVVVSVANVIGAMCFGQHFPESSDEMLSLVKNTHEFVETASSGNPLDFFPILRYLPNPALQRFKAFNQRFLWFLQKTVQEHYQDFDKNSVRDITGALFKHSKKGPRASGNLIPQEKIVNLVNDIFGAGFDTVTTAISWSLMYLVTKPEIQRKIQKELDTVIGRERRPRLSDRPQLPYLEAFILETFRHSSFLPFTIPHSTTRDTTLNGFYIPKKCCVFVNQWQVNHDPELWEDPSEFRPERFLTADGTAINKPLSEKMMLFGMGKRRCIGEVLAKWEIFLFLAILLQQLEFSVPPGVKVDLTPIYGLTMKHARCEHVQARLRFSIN
Glucocorticoid receptor (Homo sapiens), sequence (P04150 whole entry, looked up): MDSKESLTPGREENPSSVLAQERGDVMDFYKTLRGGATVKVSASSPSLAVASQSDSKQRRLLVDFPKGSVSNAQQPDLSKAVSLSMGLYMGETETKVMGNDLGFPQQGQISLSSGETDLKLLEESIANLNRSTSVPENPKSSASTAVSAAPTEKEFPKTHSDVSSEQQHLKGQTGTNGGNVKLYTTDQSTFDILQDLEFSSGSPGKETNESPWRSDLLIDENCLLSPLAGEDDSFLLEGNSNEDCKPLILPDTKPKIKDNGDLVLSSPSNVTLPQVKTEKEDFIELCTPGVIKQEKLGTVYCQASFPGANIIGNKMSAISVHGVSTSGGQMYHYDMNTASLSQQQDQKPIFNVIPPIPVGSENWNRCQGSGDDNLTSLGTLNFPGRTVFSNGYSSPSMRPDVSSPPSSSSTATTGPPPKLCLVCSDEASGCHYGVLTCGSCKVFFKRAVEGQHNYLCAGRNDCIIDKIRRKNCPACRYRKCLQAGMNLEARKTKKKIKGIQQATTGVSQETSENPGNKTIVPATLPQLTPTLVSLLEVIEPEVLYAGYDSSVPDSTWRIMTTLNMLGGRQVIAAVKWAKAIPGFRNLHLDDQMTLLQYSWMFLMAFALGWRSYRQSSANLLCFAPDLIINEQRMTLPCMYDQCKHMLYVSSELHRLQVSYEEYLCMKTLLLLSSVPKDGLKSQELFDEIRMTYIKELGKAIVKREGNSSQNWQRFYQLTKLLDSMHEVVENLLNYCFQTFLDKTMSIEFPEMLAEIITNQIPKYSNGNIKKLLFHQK
Lysosomal acid glucosylceramidase (Homo sapiens), sequence (P04062 whole entry, looked up): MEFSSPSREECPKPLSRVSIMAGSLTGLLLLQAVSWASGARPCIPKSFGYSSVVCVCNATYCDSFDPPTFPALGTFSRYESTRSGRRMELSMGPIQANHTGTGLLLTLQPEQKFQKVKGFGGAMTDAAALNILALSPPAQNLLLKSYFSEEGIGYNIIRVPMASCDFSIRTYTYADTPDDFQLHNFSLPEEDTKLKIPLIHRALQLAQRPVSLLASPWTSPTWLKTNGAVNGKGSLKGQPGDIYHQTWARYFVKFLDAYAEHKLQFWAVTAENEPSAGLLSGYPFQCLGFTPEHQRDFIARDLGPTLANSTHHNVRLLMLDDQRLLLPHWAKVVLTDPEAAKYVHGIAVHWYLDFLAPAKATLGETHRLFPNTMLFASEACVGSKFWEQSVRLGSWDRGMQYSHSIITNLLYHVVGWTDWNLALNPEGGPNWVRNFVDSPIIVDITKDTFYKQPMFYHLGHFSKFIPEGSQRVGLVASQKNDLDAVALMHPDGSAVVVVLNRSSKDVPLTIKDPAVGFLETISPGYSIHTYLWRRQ

For the compound `O=c1[nH]c(=S)[nH]c(-c2ccccc2)c1Cc1c(O)ccc2ccccc12`, the Potency in assay [1] is > 11.4 µM (inactive); in [3], 1 µM (active); in [6] it was > 46 µM (inactive); in assay [7], > 9.22 µM (inactive). In addition, the activity change, negative = inhibition in assay [2] is -11.2% [at 7.69 µM] (inactive); in [4] it was 15.8% [at 7.69 µM] (inactive). Further, in assay [5], the activity, negative = inhibition is -12.5% [at 7.69 µM] (inactive).

`O=C(O)c1ccccc1Nc1ccccc1`: the figures for the activity change, negative = inhibition in assay [2] and in assay [4] were 4.51% (inactive) and 6% (inactive), respectively. The results for the Potency in assay [3], in assay [6] and in assay [7] were 15.8 µM (active), > 46 µM (inactive) and > 46 µM (inactive), respectively. The activity, negative = inhibition in [5] is -15.6% (inactive).

Consider `CC[N+](CC)(CC)CC(=O)Nc1c(C)cccc1C`, for which the activity change, negative = inhibition in [2] is 6.05% (inactive); in [4], -27.1% (inactive). The Potency entry is “inactive and 31.6 µM (active)” in [3]; > 46 µM (inactive) in assay [6]; > 46 µM (inactive) in assay [7]. Besides, the activity, negative = inhibition in assay [5] is -19.8% (inactive). Besides, the compound was called inactive in assay [8].

With `NC(=O)c1ccccc1`, the activity change, negative = inhibition was -2.04% (inactive) in assay [2] and 20.6% (inactive) in [4]. In assay [3], the Potency result is “inactive”. The Potency in assay [9], in assay [10], in assay [11], in assay [12], in assay [13] and in assay [14] was > 92 µM (inactive) each time. In addition, the Potency in assay [6] and in [7] was > 46 µM (inactive) throughout. Also, the result in assay [15], in assay [16], in [17], in [18], in [19] and in assay [20] was inactive.

Turning to `CCC(=O)N1CCN(C(=O)c2ccccc2)CC1`, the results for the activity change, negative = inhibition in assay [2] and in [4] were -5.7% (inactive) and 3.73% (inactive), respectively. Moreover, the Potency result in [3] was “inactive”. The activity, negative = inhibition in assay [5] is 2.58% (inactive). Further, the Potency in [6] and in [7] was > 46 µM (inactive) in each case. Also, in [8], the call was inactive.

Regarding `Cn1c(=O)[nH]c2ncn(C)c2c1=O`, the results for the activity change, negative = inhibition in assay [2] and in [4] were 0.808% (inactive) and -1.89% (inactive), respectively. Further, the Potency entry in assay [3] was “inactive”. The activity, negative = inhibition in assay [5] was 3.46% (inactive). The Potency in assay [6] and in [7] was > 46 µM (inactive) in each case.

Regarding `CC(C)Cn1c(=O)n(C)c(=O)c2[nH]cnc21`, the activity change, negative = inhibition in assay [2] is 0.858% (inactive); in assay [4], -7.31% (inactive). The Potency in assay [3] is 20 µM (active); in assay [6] it was > 46 µM (inactive); in [7], > 46 µM (inactive). Further, the activity, negative = inhibition in [5] was -25.6% (inactive). Moreover, in [8], the compound was classed as inactive.
